Laboratory results reported in the supplement of paper PMC8728848.
Only a selection was taken, and the strongest signals are over-represented in it overall.

Tests used:
Assay in all cases: glycan array binding signal (z-score within array); higher = stronger binding
Settings in all cases: glycan notation: IUPAC condensed, linker removed
[1] = target: Gal(b1-4)GlcNAc(b1-3)Gal(b1-4)GlcNAc(b1-3)Gal(b1-4)GlcNAc(b1-2)Man(a1-3)[Gal(b1-4)GlcNAc(b1-3)Gal(b1-4)GlcNAc(b1-3)Gal(b1-4)GlcNAc(b1-2)Man(a1-6)]Man(b1-4)GlcNAc(b1-4)[Fuc(a1-6)]GlcNAc
Outline: (§1)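 Glycan array data were curated from 3228 arrays in the Consortium for Functional Glycomics database and kept only where the protein sequence was available. Glycan names were converted to IUPAC-condensed notation, and columns mapping to the same glycan were averaged. The binding signal is a within-array Z-score, averaged across arrays of the same protein sequence at different concentrations or buffers and across linkers. Negative Z-scores can be read as non-binding.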

[2] = target: Gal(b1-4)GlcNAc(b1-3)Gal(b1-4)GlcNAc(b1-3)Gal(b1-4)GlcNAc(b1-3)Gal(b1-4)GlcNAc(b1-3)Gal(b1-4)GlcNAc(b1-2)Man(a1-3)[Gal(b1-4)GlcNAc(b1-3)Gal(b1-4)GlcNAc(b1-3)Gal(b1-4)GlcNAc(b1-3)Gal(b1-4)GlcNAc(b1-3)Gal(b1-4)GlcNAc(b1-2)Man(a1-6)]Man(b1-4)GlcNAc(b1-4)GlcNAc
Outline: as §1

[3] = target: Gal(b1-4)GlcNAc(b1-3)Gal(b1-4)GlcNAc(b1-6)[Gal(b1-3)]GalNAc
Outline: as §1

[4] = target: Gal6S(b1-4)Glc
Outline: as §1

[5] = target: Gal6S(b1-4)GlcNAc6S
Outline: as §1

[6] = target: GalNAc(a1-3)GalNAc
Outline: as §1

[7] = target: GalNAc(b1-4)GlcNAc(b1-3)GalNAc(b1-4)GlcNAc
Outline: as §1

[8] = target: GalNAc3S(b1-4)GlcNAc
Outline: as §1

[9] = target: GlcNAc(a1-4)Gal(b1-4)GlcNAc(b1-3)Gal(b1-4)GlcNAc
Outline: as §1

[10] = target: GlcNAc(a1-4)Gal(b1-4)GlcNAc(b1-3)Gal(b1-4)[Fuc(a1-3)]GlcNAc(b1-3)Gal(b1-4)[Fuc(a1-3)]GlcNAc
Outline: as §1

[11] = target: GlcNAc(b1-2)[GlcNAc(b1-4)]Man(a1-3)[GlcNAc(b1-4)][GlcNAc(b1-2)[GlcNAc(b1-6)]Man(a1-6)]Man(b1-4)GlcNAc(b1-4)[Fuc(a1-6)]GlcNAc
Outline: as §1

[12] = target: GlcNAc(b1-3)Gal(b1-4)GlcNAc(b1-3)Gal(b1-4)GlcNAc(b1-3)Gal(b1-4)GlcNAc(b1-3)Gal(b1-4)GlcNAc(b1-2)Man(a1-3)[GlcNAc(b1-3)Gal(b1-4)GlcNAc(b1-3)Gal(b1-4)GlcNAc(b1-3)Gal(b1-4)GlcNAc(b1-3)Gal(b1-4)GlcNAc(b1-2)Man(a1-6)]Man(b1-4)GlcNAc(b1-4)[Fuc(a1-6)]GlcNAc
Outline: as §1

[13] = target: GlcNAc(b1-3)Man
Outline: as §1

[14] = target: Kdn(a2-3)Gal(b1-3)GlcNAc
Outline: as §1

[15] = target: Kdn(a2-3)Gal(b1-4)[Fuc(a1-3)]GlcNAc
Outline: as §1

[16] = target: Kdn(a2-6)Gal(b1-4)GlcNAc
Outline: as §1

[17] = target: Neu5Ac(a2-3)Gal(b1-3)GalNAc(b1-3)Gal(a1-4)Gal(b1-4)Glc
Outline: as §1

[18] = target: Neu5Ac(a2-3)Gal(b1-3)GalNAc(b1-4)[Neu5Ac(a2-3)]Gal(b1-4)Glc
Outline: as §1

[19] = target: Neu5Ac(a2-3)Gal(b1-3)[Fuc(a1-4)]GlcNAc(b1-3)Gal(b1-3)[Fuc(a1-4)]GlcNAc
Outline: as §1

[20] = target: Neu5Ac(a2-3)Gal(b1-3)[Fuc(a1-4)]GlcNAc(b1-3)Gal(b1-4)[Fuc(a1-3)]GlcNAc
Outline: as §1

[21] = target: Neu5Ac(a2-3)Gal(b1-4)GlcNAc(b1-3)Gal(b1-4)[Fuc(a1-3)]GlcNAc
Outline: as §1

[22] = target: Neu5Ac(a2-3)[Neu5Ac(a2-6)]GalNAc
Outline: as §1

[23] = target: Neu5Ac(a2-6)Gal(b1-4)GlcNAc(b1-2)Man(a1-3)[Neu5Ac(a2-6)Gal(b1-4)GlcNAc(b1-2)Man(a1-6)]Man(b1-4)GlcNAc(b1-4)[Fuc(a1-6)]GlcNAc
Outline: as §1

[24] = target: Neu5Ac(a2-6)Gal(b1-4)GlcNAc(b1-2)Man(a1-6)[GlcNAc(b1-2)Man(a1-3)]Man(b1-4)GlcNAc(b1-4)GlcNAc
Outline: as §1

[25] = target: Neu5Ac(a2-8)Neu5Ac(a2-3)Gal(b1-3)GalNAc(b1-4)[Neu5Ac(a2-8)Neu5Ac(a2-3)]Gal(b1-4)Glc
Outline: as §1

[26] = target: Neu5Ac(a2-8)Neu5Gc(a2-3)Gal(b1-4)GlcNAc
Outline: as §1

B1: PX9937B-bvu-524-33-524 (Bacteroides vulgatus) (protein)
chain: GTAYWKNPDQFTAFNTGLHALLREKSYNFFLLGEPRADIYGDNPIGGEASQGMERLPFNTINKENVGISNYGDMYKIINQINQMIAKTTETTILTEATQNYYLGEAYGMRAYLYFHLLRSWGDVVLYLDYTEGQNLDLSNITKGVSPATEVMEQIKKDIQASENAFGSDYSFKLGRHFWSAAATQMLKGEAYLWSGRQMNGGNSDYTIAKNAFENVKKADVGLVTSSFKDIFSFENKKNKEMIFTIHNGKDEYEMWGGYYRMRLIPAQDKMVKIYCDENGNSFVGTPDAQLNGLTQLQVRREFYFKGFRNNDTRWTTSLKAVYKKDAQGVVSYFGPITYKFQGTMLEGGSTRSFLDDFPIYRYADCLLQLAMAKVLLGEDPTEEINAVRERAYGSKYFNEHKAEIAYPNDNDPEFYTDNKWMKPDNAGALEAILKERLREFMFEGKRWYDIRLLGWDYVHQYSSAEQSRLLWPIDAGTLTNNSALKQTPGYE
glycan array binding signal (z-score) [1]: 2.54
glycan array binding signal (z-score) [2]: 8.61
glycan array binding signal (z-score) [3]: 3.08
glycan array binding signal (z-score) [4]: -0.101
glycan array binding signal (z-score) [5]: -0.297
glycan array binding signal (z-score) [6]: -0.035
glycan array binding signal (z-score) [7]: -0.144
glycan array binding signal (z-score) [8]: -0.324
glycan array binding signal (z-score) [9]: -0.254
glycan array binding signal (z-score) [10]: 0.453
glycan array binding signal (z-score) [11]: -0.459
glycan array binding signal (z-score) [12]: 5.78
glycan array binding signal (z-score) [13]: 0.006
glycan array binding signal (z-score) [14]: -0.588
glycan array binding signal (z-score) [15]: -0.28
glycan array binding signal (z-score) [16]: -0.409
glycan array binding signal (z-score) [17]: -0.124
glycan array binding signal (z-score) [18]: 0.323
glycan array binding signal (z-score) [19]: -0.529
glycan array binding signal (z-score) [20]: -0.189
glycan array binding signal (z-score) [21]: 0.162
glycan array binding signal (z-score) [22]: -0.279
glycan array binding signal (z-score) [23]: 0.782
glycan array binding signal (z-score) [24]: 0.042
glycan array binding signal (z-score) [25]: -0.231
glycan array binding signal (z-score) [26]: 5.74
